Where “and” joins values, the source holds several entries; their conditions need not be identical. Identical values can stand only once. Results filed as inconclusive are left out. Where a call stands in place of a potency, no number is given. Calls of active or inactive are those of the source. Calls come from the whole dose curve; as a rule, active = well fitted cell-killing curve with a large enough effect; inconclusive = small, poorly fitted or top-dose-only effect; inactive = no such curve, though single readings can be large or run the other way.
Experiment: qHTS of pediatric cancer cell lines to identify multiple opportunities for drug repurposing: Primary screen for NB1643 cells (AID 1347099); note: nearly all actives have a fitted effect of over 50% in size
Conditions: NB1643 neuroblastoma viability, CellTiter-Glo luminescence, 48 h; series mostly up to 46 µM
How it was run: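 ATP-based luminescence (CellTiter-Glo) quantifies viability after a 48-hour exposure. Compounds are dosed across 8 or 11 final concentrations; DMSO and 2.3 µM bortezomib serve as controls.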
Potency is the fitted concentration of half-maximal effect.

With `O=C(O)c1cn(C2CC2)c2cc(N3CCNCC3)c(F)cc2c1=O` as the compound, how does the Potency read?
Its Potency is “inactive”.

For `OCc1ccc(-c2nn(Cc3ccccc3)c3ccccc23)o1`, which Potency is on record?
The Potency was “inactive”.

With `COC(c1ccccc1)(c1ccccc1)[C@H](Oc1nc(C)cc(C)n1)C(=O)O` as the compound, how does the Potency read?
Its Potency is “inactive”.

Which Potency does the source give for `CN(C)c1ccc(C(=C2C=CC(=[N+](C)C)C=C2)c2ccc(N(C)C)cc2)cc1` here?
The Potency was 3.35 µM (active) and 7.43 µM (active).

Which Potency does the source give for `CN(CCOc1ccc(CC2SC(=O)NC2=O)cc1)c1ccccn1` (configuration not stated) here?
Its Potency is “inactive”.

For `S=P(N1CC1)(N1CC1)N1CC1`, which Potency is on record?
The Potency was 0.0935 µM (active).

With `CCc1c2c(nc3ccc(OC(=O)N4CCC(N5CCCCC5)CC4)cc13)-c1cc3c(c(=O)n1C2)COC(=O)[C@]3(O)CC` as the compound, how does the Potency read?
The Potency was 841 nM (active) and 1.66 µM (active).

Which Potency does the source give for `CCn1cc(C(=O)O)c(=O)c2cc(F)c(N3CCNCC3)nc21` here?
Its Potency is “inactive”.

Which Potency does the source give for `C[C@@H]1CN(c2c(F)c(N)c3c(=O)c(C(=O)O)cn(C4CC4)c3c2F)C[C@H](C)N1` here?
Its Potency is “inactive”.

With `CO[C@@]12[C@H](COC(N)=O)C3=C(C(=O)C(C)=C(N)C3=O)N1C[C@@H]1N[C@@H]12` as the compound, how does the Potency read?
Its Potency is 1.33 µM (active).

With `C#CCN[C@@H]1CCc2ccccc21` as the compound, how does the Potency read?
Its Potency is “inactive”.

For `NCCCC(O)(P(=O)(O)O)P(=O)(O)O`, which Potency is on record?
The Potency was “inactive”.

Which Potency does the source give for `O=C(O)c1cc(=O)[nH]c(=O)[nH]1` here?
The Potency was “inactive”.

Which Potency does the source give for `CCOC(=O)c1ccc(OC(=O)CCCCCN=C(N)N)cc1` here?
The Potency was “inactive”.

Which Potency does the source give for `Cc1oc(=O)oc1CN1CCN(c2cc3c(cc2F)c(=O)c(C(=O)O)c2n3C(C)S2)CC1` (configuration not stated) here?
Its Potency is “inactive”.

Which Potency does the source give for `O=C(N[C@H](CO)[C@H](O)c1ccc([N+](=O)[O-])cc1)C(Cl)Cl` here?
The Potency was “inactive”.

Which Potency does the source give for `NC(=O)c1cccc(N)c1` here?
Its Potency is “inactive”.

Which Potency does the source give for `O=C(O)CCn1c2c(c3ccccc31)C[C@H](NS(=O)(=O)c1ccc(F)cc1)CC2` here?
The Potency was “inactive”.

Which Potency does the source give for `N[C@@H](C(=O)N[C@@H]1C(=O)N2C(C(=O)O)=C(Cl)CS[C@H]12)c1ccccc1` here?
Its Potency is “inactive”.

For `CC(C)NCC(O)c1ccc(NS(C)(=O)=O)cc1` (configuration not stated), which Potency is on record?
The Potency was “inactive”.

Which Potency does the source give for `COc1ccc2c(c1)c(CC(=O)OCC(=O)O)c(C)n2C(=O)c1ccc(Cl)cc1` here?
Its Potency is “inactive”.

With `CCCCc1oc2ccc(NS(C)(=O)=O)cc2c1C(=O)c1ccc(OCCCN(CCCC)CCCC)cc1` as the compound, how does the Potency read?
Its Potency is 18.7 µM (active).

For `Cc1noc(NS(=O)(=O)c2ccc(N)cc2)c1C`, which Potency is on record?
Its Potency is “inactive”.

Which Potency does the source give for `Cc1ncc([N+](=O)[O-])n1CCO` here?
The Potency was “inactive”.

With `CCN(C)C(=O)Oc1cccc([C@H](C)N(C)C)c1` as the compound, how does the Potency read?
The Potency was “inactive”.

Which Potency does the source give for `CCN[C@H]1C[C@H](C)S(=O)(=O)c2sc(S(N)(=O)=O)cc21` here?
The Potency was “inactive”.

With `NC(=O)N1c2ccccc2CC(=O)c2ccccc21` as the compound, how does the Potency read?
The Potency was “inactive”.

For `CCCCS(=N)(=O)CCC(N)C(=O)O` (configuration not stated), which Potency is on record?
Its Potency is “inactive”.

With `COc1ccccc1OCC(O)COC(N)=O` (configuration not stated) as the compound, how does the Potency read?
The Potency was “inactive”.

For `Cc1onc(-c2ccccc2Cl)c1C(=O)N[C@@H]1C(=O)N2[C@@H]1SC(C)(C)[C@@H]2C(=O)O`, which Potency is on record?
The Potency was “inactive”.

With `CCN(CC)CCn1c(=O)c(Cc2ccc(OC)cc2)nc2ccccc21` as the compound, how does the Potency read?
Its Potency is “inactive”.

With `Cc1cccc(Nc2ccncc2S(=O)(=O)NC(=O)NC(C)C)c1` as the compound, how does the Potency read?
The Potency was “inactive”.

With `NC(N)=NC(N)=NCCc1ccccc1` as the compound, how does the Potency read?
The Potency was “inactive”.

Which Potency does the source give for `O=P(O)(O)C(O)(Cc1cccnc1)P(=O)(O)O` here?
Its Potency is “inactive”.

With `COc1ncnc(NS(=O)(=O)c2ccc(N)cc2)c1OC` as the compound, how does the Potency read?
The Potency was “inactive”.

With `CC(C)C1CCC(C(=O)N[C@H](Cc2ccccc2)C(=O)O)CC1` (some centres not stated) as the compound, how does the Potency read?
Its Potency is “inactive”.

With `CCOCC(O)COc1ccc(NC(=O)CC[S+](C)C)cc1` (configuration not stated) as the compound, how does the Potency read?
The Potency was “inactive”.
